# Inconclusive results are not listed. Activity calls are given as the source filed them. Calls follow the shape of the dose curve; as a rule, active = well fitted inhibition curve with a large enough effect; inconclusive = small, poorly fitted or top-dose-only effect; inactive = no such curve, though single readings can be large or run the other way.
# Test: Acumen qHTS Assay for Inhibitors of the mTORC1 Signaling Pathway in MEF (Tsc2-/-, p53-/-) Cells: Hit Validation; also: nearly all actives have a fitted effect of over 65% in size
# Conditions: Acumen imaging; activity change, negative = inhibition: at 37.3 µM (top of the series)
# Description: The mammalian target of rapamycin (mTOR) is an intracellular serine/threonine kinase Aberrant regulation of mTOR signaling plays a causative role in a number of human diseases, including cancer, benign tumors such as lymphangioleiomyomatosis (LAM) and Tuberous Sclerosis Complex (TSC), and metabolic diseases such as diabetes and obesity. This project aims to identify inhibitors of ribosomal protein S6 (rpS6) phosphorylation. The phosphorylation of rpS6 is a key event downstream of mTOR activation. The assay uses a phospho-specific antibody of phospho-rpS6 to detect inhibitors of mTOR activation. Mutations in the Tsc1 and Tsc2 genes are the underlying genetic lesions responsible for TSC, causing constitutive activation of the mTORC1 pathway and leading to profound effects on cell metabolism. Aberrant metabolism in cancer has recently received significant attention as a target to develop therapeutic agents in the treatment of cancer.1 As Tsc2-/- cells have lost the ability to respond to energy and growth factor deprivation, these cells are unable to properly down regulate cellular biosynthetic processes in response to metabolic stress, and are thus extremely sensitive to glucose deprivation-induced death.2 A central goal of this project is to explore the unique cell survival and metabolic properties of cells with Tsc1 or Tsc2 by screening for compounds that selectively target the Tsc2-/- MEFs by screening both Tsc2-/- and WT MEF cell lines. We hope to better understand these aspects of TSC physiology in order to exploit them for therapeutic benefit.
# NIH Molecular Libraries Probe Production Centers Network [MLPCN]
# NIH Chemical Genomics Center [NCGC]
# Assay Submitter (PI): Blenis, John; Harvard University
# For quantitative high throughput analysis of mTORC1 signaling, we developed a cell-based assay for immuno-fluorescence based detection of rpS6 phosphorylation on the Acumen Explorer that will be used a platform for the primary small molecule screen. Mouse embryonic fibroblasts (MEFs) are cultured in 1536-well plates using DMEM + 10% FBS. Twenty-four hrs after plating, test compounds (solubilized in DMSO) are delivered and incubated with the cells for 24 hrs at 37 degree Celsius. Following the incubation, media with compound is aspirated and the cells are fixed in 4% paraformaldehyde (PFA) containing PBS + 0.2% TX-100. Next, PFA is aspirated, cells are washed two times with PBS plus 0.2% TX-100 and the cells are blocked for 1 hr at room temperature (blocking buffer: LiCOR Blocking Buffer plus 0.2% TX-100). This is followed by aspiration and staining with Alexa-488 conjugated-phospho-rpS6 Ser235/236 antibody for 2 hours at room temperature (Cell Signaling Technology # 4803, 1:50 dilution in blocking buffer). Cells are washed two times with PBS plus 0.2% TX-100, and stained with 10 uM propidium iodide (PI) for 20-25 minutes for cell number measurement (1:500 dilution of Hoescht staining is also added for IN Cell imaging). The plates are scanned on the Acumen Explorer laser scanning instrument (TTP Labtech) using the 488nm laser for simultaneous excitation of the Alexa-488 and PI. […] Fluorescence emission from the PI stain is selected using a 575-640 nm band pass filter. The normalized phospho-S6 staining is calculated as the ratio of the integrated Alexa 488 intensity divided by the integrated PI intensity for the single concentration rapamycin control (7.5 nM) and DMSO columns. […] Inhibition of the pathway is defined based on the normalized phospho-S6 intensity in rapamycin treated cells. Active cells are defined as those with a normalized phospho-S6 staining above this threshold, and each treatment is reported as the % positive cells in the well, where thresholds are defined by selecting wells with the highest and lowest signal and differentiating between the % non-active and % active populations. In addition to the pathway specific phospho-S6 endpoint, the number of PI stained cells from the Acumen is recorded as a measure of cell viability. […]
# Potency is read from the fitted curve at half-maximal effect.
SMILES,"activity change, negative = inhibition [%]",Potency
Cc1ccccc1-c1nc(CN2C(=O)CN=C(c3ccccc3)c3ccccc32)c(C)o1,-13.1,–
COc1ccccc1N=c1scc(-c2ccc(S(=O)(=O)N3CCCC3)cc2)n1C,–,5.85 µM (active)
NC(N)=NC(=O)c1nc(Cl)c(N)nc1N,57.9,–
CCN(CC)C(=O)c1ccc(NC(=O)CCn2nc(-c3ccc(C)cc3)c3ccccc3c2=O)cc1,-9.62,–
Cc1cccc(N(CC(=O)NCCSc2ccc(Cl)cc2)S(=O)(=O)c2ccccc2)c1C,–,13.1 µM (active)
O=C(c1ccccc1)c1ccc2nc(N3CCN(c4ccc(F)cc4)CC3)c3nncn3c2c1,–,18.5 µM (active)
COc1ccc(C(=O)Nc2ccc3c(c2)N(C)C(=O)c2ccccc2S3)cc1OC,–,10.4 µM (active)
COc1ccc2nc(NC(=O)c3nc(S(=O)(=O)Cc4cccc(C)c4)ncc3Cl)sc2c1,–,2.07 µM (active)
COc1ccc(N2CCN(C(=O)C3CCCN(S(=O)(=O)c4ccc5c(c4)CCCN5C(C)=O)C3)CC2)cc1 (configuration not stated),–,16.5 µM (active)
Cc1ccc(-n2c(/C=C/c3ccc(Br)s3)nc3ccccc3c2=O)cc1C,-10.2,–
Cc1oc(-c2ccc(Cl)cc2)nc1CN1CCC(C(=O)NCCCN2CCN(c3cccc(Cl)c3)CC2)CC1,–,5.85 µM (active)
O=C(NCCc1ccc(Cl)cc1)C(=O)NCC(c1cccs1)S(=O)(=O)c1cccs1 (configuration not stated),-3.28,–
CN[C@@H]1C[C@@]2(C)O[C@@H]([C@@H]1OC)n1c3ccccc3c3c4c(c5c6ccccc6n2c5c31)C(=O)NC4,–,0.0163 µM (active)
CCCCOc1ccc(CN2C(=O)C(=O)c3cc(C)ccc32)cc1OC,–,0.261 µM (active)
CCOc1ccc(/C=C/c2nc(C#N)c(NCc3ccccc3)o2)cc1,–,1.04 µM (active)
COc1ccc(S(=O)(=O)NCCc2sc3nc(-c4ccc(C)cc4)nn3c2C)cc1F,–,7.36 µM (active)
CCOc1ccc(CN(CCc2ccc3c(c2)OCO3)Cc2ccc(C)cc2)cc1,-0.408,–

# — PubChem BioAssay AID651784 (National Center for Advancing Translational Sciences (NCATS), 2012)
